Results filed as inconclusive are left out. A call without a number means that no potency is given here. The source made the active and inactive calls. The call rests on the fitted dose curve; in most records, active means well fitted cell-killing curve with a large enough effect in the repeat runs; inconclusive means weak or mixed curves, or effect the other way; inactive means no such curve, though single readings can be large or run the other way.
Assay: qHTS assay to identify small molecule antagonists of the retinoid-related orphan receptor gamma (ROR-gamma) signaling pathway - cell viability counter screen (AID 1159520); further: nearly all actives have a fitted effect of over 50% in size
Settings: Tet-on RORgamma CHO cells viability, ATP luminescence, 16 h; series mostly up to 92.4 µM
Description: U.S. Tox21 Program National Center for Advancing Translational Sciences [NCATS] NIH Chemical Genomics Center [NCGC] U.S. Environmental Protection Agency [EPA] National Institutes of Environmental Health Sciences [NIEHS] National Toxicology Program [NTP] U.S. Food and Drug Administration [FDA] Tox21 Assay Overview: Nuclear steroid hormone receptors are involved in many biological processes including inflammatory responses, cell proliferation, and apoptosis. Environmental factors or compounds disrupting these nuclear receptor pathways and gene expression may promote susceptibility to immunotoxicants and autoimmune diseases. One important group of these expression factors are the retinoid-related orphan receptors. To assess compounds that may interfere with the retinoid-related orphan receptor gamma (ROR-gamma) transcription factor, a cell-based luciferase assay was used. The CHO cell-based assay utilizes a TET-inducible ROR expression factor and ROR response element-LUC reporter gene. Reporter gene activity was induced using Doxycycline Hyclate and measured after 16 hr incubation. Tet-on ROR gamma CHO cells were used to screen against the Tox21 10K compound library for cytotoxicity by measuring the viability of the cells based on the quantitation of the ATP.
Tox21 Assay Protocol Summary: Tet-on ROR gamma CHO cells were dispensed at 1,000 cells in 4 uL of culture medium per well into white wall/solid bottom 1536-well plates using a Multidrop Combi (Thermo Scientific, Waltham, MA) dispenser. Following incubation at 37 C and 5% CO2 for 4 hr, 23 nL of compounds dissolved in DMSO, positive controls or DMSO only were transferred by a Pintool station (Kalypsys, San Diego, CA) and after 2 hr incubation at 37 C, one ul of 1 uM (final concentration) of Doxycycline Hyclate was added to all the wells by using a Flying Reagent Dispenser (FRD) (Aurora Discovery, San Diego, CA). After 16 hr incubation at 37 C and 5% CO2, 5 uL of CellTiter-Glo reagent (Promega Corporation, Madison, WI) was added to each assay plate using FRD. After 30 min incubation at room temperature, luminescence was quantified on a ViewLux plate reader (Perkin Elmer, Waltham, MA).

Structure (SMILES) | Potency
O=c1[nH]nnc2ccccc12 | inactive
OCCOCCOCCO | inactive
Cc1ccc(S(N)(=O)=O)cc1 | inactive
O=C1CCC(N2C(=O)c3ccccc3C2=O)C(=O)N1 (stereo not given) | inactive
CCCCCC1=CCCC1=O | inactive
OCC(CO)(CBr)CBr | inactive
O=C(O)c1ccccc1C(c1ccc(O)cc1)c1ccc(O)cc1 | inactive
O=C(Oc1ccccc1)c1ccccc1 | inactive
C=C(C)C(=O)Nc1ccc(Cl)c(Cl)c1 | inactive
CSCCC=O | inactive
CC(c1cc2ccccc2s1)N(O)C(N)=O (stereo not given) | inactive
ON=C1CCCCC1 | inactive
CCC(O)OCCCOC (stereo not given) | inactive
Cc1occc(=O)c1O | inactive
CCCC(C)=O | inactive
CCCCCCCCCCCCOCCO | inactive
CC(=O)CC(=O)Nc1ccccc1C | inactive
CC1CCC(C(C)C)C(O)C1 (stereo not given) | inactive
c1ccc(OCCOc2ccccc2)cc1 | inactive
CC(=O)CC(=O)Nc1ccccc1 | inactive

Structure (SMILES) | Potency
C[Si](O[Si](C)(C)C)O[Si](C)(C)C | inactive
CN(C)CCCN | inactive
CCCCCCCCC/C=C/CC1CC(=O)OC1=O (stereo not given) | inactive
CCc1ccc(CCOc2ccc(CC3SC(=O)NC3=O)cc2)nc1 (stereo not given) | inactive
O=C(O)c1ccc(C(=O)O)cc1 | inactive
CC(=O)Nc1cccc(O)c1 | inactive
CCCCCOC(C)=O | inactive
OC[C@H]1O[C@@](CO)(O[C@H]2O[C@H](CO)[C@@H](O)[C@H](O)[C@H]2O)[C@@H](O)[C@@H]1O | inactive
C=C(C)C(=O)O[C@H]1C[C@@H]2CC[C@@]1(C)C2(C)C | inactive
COc1ccc(Cl)cc1C(=O)NCCc1ccc(S(=O)(=O)NC(=O)NC2CCCCC2)cc1 | inactive
NNc1nncc2ccccc12 | inactive
CC1=CCC2CC1C2(C)C (stereo not given) | inactive
OCCOCCN1CCN(C2=Nc3ccccc3Sc3ccccc32)CC1 | inactive
COCCCOc1ccnc(CS(=O)c2nc3ccccc3[nH]2)c1C (stereo not given) | inactive
O=C(O)CC(C(=O)O)C(CC(=O)O)C(=O)O (stereo not given) | inactive
C=CCOC(=O)c1ccccc1C(=O)OCC=C | inactive
CC(=O)OCC(=O)[C@@]12N=C(C)O[C@@H]1C[C@H]1[C@@H]3CCC4=CC(=O)C=C[C@]4(C)[C@H]3[C@@H](O)C[C@@]12C | inactive
O=P(OC(CCl)CCl)(OC(CCl)CCl)OC(CCl)CCl | inactive
O=c1[nH]c(=O)n([C@H]2C[C@H](O)[C@@H](CO)O2)cc1Br | inactive
Cc1ccc(N(C)C)cc1 | inactive

— PubChem BioAssay (Tox21)
